This is part of a sample that, as a whole, favours compounds with a hit. Of some 83,000 tested, about 20% had one in any assay.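 Negative percent growth values reflect cell death: -40 means 40% of the cells present at the start died, and -100 means all died.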 A number with no mark means an inactive call. Calls of active or inactive are those of the source. How the source made its calls: active means growth percent below 10; inactive means the rest.
Key:
Experiment in all cases: NCI-60 one-dose screen, 48 h (100 = growth as untreated, 0 = no growth, -100 = all killed)
Settings in all cases: 10 µM unless noted
[1] = system: SR leukemia
[2] = system: RPMI-8226 leukemia
[3] = system: OVCAR-8 ovarian
[4] = system: OVCAR-5 ovarian
[5] = system: OVCAR-4 ovarian
[6] = system: SK-OV-3 ovarian
[7] = system: IGROV1 ovarian
[8] = system: OVCAR-3 ovarian
[9] = system: HS 578T breast
[10] = system: NCI/ADR-RES ovarian

Row | Compound | growth [1] | growth [2] | growth [3] | growth [4] | growth [5] | growth [6] | growth [7] | growth [8] | growth [9] | growth [10]
1 | Nc1cc(C(=O)O)cc(-n2c(O)c(C=C3N=c4ccccc4=N3)sc2=S)c1 | 121% | 100% | 103% | 99% | 101% | 99.9% | 86.8% | 106% | 103% | 103%
2 | Fc1cccc(-c2nc(-c3c[nH]c4ncccc34)cs2)c1 | 84.3% [100 µM] | 68.4% [100 µM] | 45.3% [100 µM] | 74.9% [100 µM] | 9.43% [100 µM] (active) | 55.9% [100 µM] | 81.5% [100 µM] | 36.1% [100 µM] | 46.5% [100 µM] | 48.1% [100 µM]
3 | c1cc(OCCN2CCCCCC2)ccc1CNc1ccc2nc(CCC3CCCCC3)[nH]c2c1 | 26.1% | 4.27% (active) | 65.6% | 79.5% | 51.4% | 82.3% | 43.2% | 77.3% | 65.2% | 66.9%
4 | CS(=O)(=O)c1ccc(-c2nc3ccccc3n2CC(=O)N/N=C/c2ccccc2)cc1 | 99.1% | 108% | 112% | 98.5% | 116% | 93.2% | 99.7% | 105% | 102% | 105%
5 | CCCCC#Cc1c(I)n(C2OC(CO[Si](C)(C)C(C)(C)C)C3OC(C)(C)OC32)c(=O)n(C(=O)c2ccccc2)c1=O (stereo not given) | 5.85% (active) | -55.2% (active) | 48.8% | 87.2% | 82.6% | 106% | 27.4% | -59.7% (active) | 12% | 74%
6 | Cn1c(C#N)ccc1-c1ccc(F)c(NC(=O)c2ccc(F)cc2)c1 | 29.4% | 70.1% | 95.4% | 85.4% | 85% | 80% | 74.2% | 77% | 71.5% | 76.9%
7 | COC(=O)[C@@]12CC=C(C)[C@]3(C[C@H](c4ccoc4)OC3=O)[C@H]1C=C[C@@H](O)[C@@]2(O)C(=O)OC | 89.2% | 120% | 96.4% | 103% | 110% | 99.9% | 92.4% | 105% | 111% | 102%
8 | N#CSc1c[nH]c2ccc(/C=C/C(=O)/C=C(O)/C=C/c3ccc4[nH]cc(SC#N)c4c3)cc12 | 2.57% (active) | 3.93% (active) | 9.71% (active) | 67.4% | 18.6% | 100% | 3.73% (active) | 18.3% | 51.7% | 46.4%
9 | CCOC(=O)c1cnn(CC(C)O)c1NC(=O)NCc1ccccc1C(F)(F)F (stereo not given) | 82.3% | 116% | 97.6% | 102% | 98.6% | 101% | 95.5% | 108% | 110% | 100%
10 | CC(O)Cc1c[nH]c(=O)[nH]c1=O (stereo not given) | 93.8% | 117% | 92% | 109% | 115% | 29.3% | 116% | 99% | 103% | 104%
11 | CCOC(=O)c1c(NC(=O)c2ccccc2)sc2c3c(ccc12)OCN(C)C3 | -39.6% (active) | -46.2% (active) | 28.5% | -0.612% (active) | 61.8% | 88.5% | 18.6% | 52.1% | 57.9% | 5.26% (active)
12 | O=C(/C=C/c1cn(-c2ccccc2)nc1-c1ccccc1)CCC(=O)NO | 82.3% | 99.3% | 97.2% | 118% | 112% | 98.8% | 104% | 99% | 95.3% | 101%
13 | [N-]=[N+]=NCC1OC(n2cnc3c(NC(=O)Nc4ccccc4)ncnc32)C2OC(=O)CC12 (stereo not given) | 90.1% | 98.4% | 103% | 95.7% | 106% | 106% | 91.3% | 95.1% | 112% | 102%
14 | C=C1C(=O)O[C@H]2[C@H]1CC/C(COC(=O)C(=O)c1c[nH]c3ccc(Cl)cc13)=C\CC[C@@]1(C)O[C@@H]21 | 1.13% (active) | -39.1% (active) | -30.3% (active) | -36.6% (active) | -89.3% (active) | 26.2% | -81% (active) | -95% (active) | -14.2% (active) | -20% (active)
15 | O=C1C(Cl)=C(Nc2ccccc2)C(=O)c2ccccc21 | -21% (active) | -7.02% (active) | -32.1% (active) | 75.7% | -96.9% (active) | 75.1% | -77.6% (active) | -96.7% (active) | 54% | -15.2% (active)
16 | Cn1c(=O)c2[nH]c(SC/C(=N/O)c3ccc(Br)cc3)nc2n(C)c1=O | 60.4% | 59.4% | 26.5% | 54.8% | 7.77% (active) | -33.3% (active) | 20.1% | 11.8% | 31.8% | 37.1%
17 | O=C1Nc2ccccc2/C1=N/N1C(=O)CN(CCCl)C1=O | 104% | 101% | 100% | 103% | 118% | 96.9% | 97.1% | 113% | 95.9% | 102%
18 | O=S(=O)(N=C1C(Cl)=C(Cl)C(=NS(=O)(=O)c2ccccc2)C(Cl)=C1Cl)c1ccccc1 | 46.4% | 79.4% | 69% | 73.8% | 91.9% | 102% | 57.7% | 130% | 93.2% | 65.3%
19 | Nc1ccc(-c2ccncc2)cc1NC(=O)N1CCCC1 | 91.8% | 82.2% | 85.3% | 109% | 101% | 92.2% | 99.4% | 99.3% | 93.7% | 81.8%
20 | COCCn1cc(-c2nc(-c3cn(CCOC)c4ncccc34)cs2)c2cc(F)ccc21 | 35.3% | 61.3% | 62.4% | 38.8% | 25.4% | 76.8% | 30.1% | 17.6% | 70.8% | 63.8%
21 | CCOC(=O)c1c(C)nc2ccccc2c1/C=C/c1ccc(F)cc1 | 56.3% | 48.7% | 70.4% | 93.1% | 64.2% | 87.6% | 66.6% | 80.8% | 96.3% | 41.2%
22 | COc1ccc(/C=N/Nc2c3ccccc3nc3ccccc23)cc1 | 95.6% | 83.8% | 97% | 111% | 81.7% | 90.8% | 88.2% | 91.7% | 93.1% | 102%
23 | CC(=O)c1ccc(-n2cc(CN3CCN(c4cc5c(cc4F)c(=O)c(C(=O)O)cn5C4CC4)CC3)nn2)cc1 | 99.6% | 47.9% | 95.1% | 103% | 102% | 84.9% | 75.3% | 90.4% | 80.6% | 87.9%
24 | CCOC(=O)NC(=S)n1oc(=O)c2ccccc21 | 114% | 101% | 102% | 96.6% | 96.5% | 104% | 100% | 105% | 104% | 105%
25 | CCCCCCCCn1ccc2cc(NC(=O)CN3CCN(c4cc(C)nc(Cl)n4)CC3)ccc21 | 73.3% | 73.5% | 94.9% | 95.2% | 75.2% | 105% | 72.5% | 108% | 94.2% | 84.8%
26 | O=C(Nc1ccc(Oc2cccc(Cl)c2)c(Cl)c1)c1cccnn1 | 87% | 71.1% | 91.7% | 91.1% | 68.6% | 102% | 91.4% | 85.6% | 106% | 85%
27 | O=C(CCCCCCCC(=O)N1CCCCC1)N1CCCCC1 | 135% | 103% | 98.8% | 98.7% | 107% | 115% | 109% | 111% | 96.5% | 89%
